Measured values taken from PubChem BioAssay.
For part of these data: Measured potencies and affinities stand elsewhere. Activity calls are given as the source filed them. Unless noted, the rule behind the calls is not given here.

Columns and labels:
[1] = antimalarial activity against Dd2 strain (AID 2302;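 active = growth inhibition above 50% at the single 2 µM test dose, taken to imply half-maximal potency below 2 µM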;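 note: 0% = DMSO untreated growth and 100% = chloroquine plus artemisinin killed control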); conditions: P. falciparum Dd2 in RBCs, LDH growth readout, 72 h; at 2 µM; stronger effect = higher value
[2] = human hepatoma cell viability loss – ATP luminescence, cytotoxicity control for P. falciparum antimalarial project, primary screen (AID 2303;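 active = inhibition above 50%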;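 note: 0% = DMSO wells and 100% = digitonin-killed cells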); conditions: HepG2 viability, 24-48 h, at 10 µM, stronger effect = higher value
[3] = target: L-lactate dehydrogenase (Plasmodium falciparum (isolate CDC / Honduras)) (UniProt Q27743); experiment: PfLDH activity inhibition – cell lysate, 3D7 strain, counter-screen for P. falciparum growth inhibition project (AID 2304);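 note: 0% = vehicle and 100% = reference inhibitor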; conditions: P. falciparum 3D7 crude extract, LDH APAD/NBT absorbance; at 2 µM; stronger effect = higher value
[4] = inhibition of 3D7 malaria parasite growth – strain 3D7 (AID 2306);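 note: 0% = DMSO wells and 100% = chloroquine plus artemisinin control wells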; conditions: P. falciparum 3D7 erythrocytic growth, LDH absorbance, 72 h; at 2 µM; stronger effect = higher value
[5] = target: Calcium-dependent protein kinase 1 (Plasmodium falciparum (isolate 3D7)) (UniProt P62344); experiment: PfCDPK1 kinase inhibitors, biochemical, TCAMS library (AID 1159585; cut-off not given, nearly all actives have IC50 up to about 0.98 µM;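 note: inhibitors leave more ATP so luminescence rises with inhibition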); conditions: recombinant PfCDPK1, Kinase-Glo ATP depletion luminescence
[6] = target: Plasmodium falciparum protein kinase 6 (PK6, PF3D7_1337100) (UniProt Q8IDW1); experiment: PfPK6 kinase inhibitors, biochemical, TCAMS library (AID 1159586); conditions: recombinant PfPK6, Kinase-Glo ATP depletion luminescence
[7] = target: Protein kinase 7 (PK7), Plasmodium falciparum 3D7 (PF3D7_0213400) (UniProt Q7YTF7); experiment: inhibition of Plasmodium PK7 catalytic activity – biochemical, TCAMS antimalarial set, Kinase-Glo luminescence (AID 1159587); conditions: recombinant PfPK7, Kinase-Glo ATP depletion luminescence
[8] = target: Calcium-dependent protein kinase 4 (Plasmodium falciparum (isolate 3D7)) (UniProt Q8IBS5); experiment: PfCDPK4 kinase inhibitors, biochemical, TCAMS library (AID 1159588; cut-off not given, nearly all actives have IC50 up to about 0.91 µM); conditions: recombinant PfCDPK4, Kinase-Glo ATP depletion luminescence
Chain of Calcium-dependent protein kinase 4 (Plasmodium falciparum (isolate 3D7)) (Q8IBS5 whole entry, looked up): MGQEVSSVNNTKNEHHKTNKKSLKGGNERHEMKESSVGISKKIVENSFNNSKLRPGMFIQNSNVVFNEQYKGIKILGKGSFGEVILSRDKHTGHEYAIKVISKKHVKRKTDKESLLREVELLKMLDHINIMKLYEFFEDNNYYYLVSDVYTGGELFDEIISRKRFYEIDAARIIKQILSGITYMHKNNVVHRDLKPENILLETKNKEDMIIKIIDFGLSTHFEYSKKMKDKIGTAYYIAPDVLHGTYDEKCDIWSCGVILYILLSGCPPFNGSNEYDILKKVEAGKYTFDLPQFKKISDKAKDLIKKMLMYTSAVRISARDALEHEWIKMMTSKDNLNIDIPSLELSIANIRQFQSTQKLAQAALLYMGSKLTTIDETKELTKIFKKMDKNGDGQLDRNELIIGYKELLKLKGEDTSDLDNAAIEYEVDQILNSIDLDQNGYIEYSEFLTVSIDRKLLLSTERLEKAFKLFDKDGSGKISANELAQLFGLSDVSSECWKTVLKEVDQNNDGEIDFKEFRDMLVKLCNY

Chain of Plasmodium falciparum protein kinase 6 (PK6, PF3D7_1337100) (Q8IDW1 1-305): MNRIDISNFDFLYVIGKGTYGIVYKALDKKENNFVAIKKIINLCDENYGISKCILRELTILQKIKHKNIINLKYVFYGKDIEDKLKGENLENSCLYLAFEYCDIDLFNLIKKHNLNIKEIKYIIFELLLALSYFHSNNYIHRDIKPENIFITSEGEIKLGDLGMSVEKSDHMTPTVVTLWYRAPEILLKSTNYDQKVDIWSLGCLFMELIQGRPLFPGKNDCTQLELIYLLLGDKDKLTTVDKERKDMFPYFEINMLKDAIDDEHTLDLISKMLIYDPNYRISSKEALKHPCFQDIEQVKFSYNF
Chain of Protein kinase 7 (PK7), Plasmodium falciparum 3D7 (PF3D7_0213400) (Q7YTF7 1-343): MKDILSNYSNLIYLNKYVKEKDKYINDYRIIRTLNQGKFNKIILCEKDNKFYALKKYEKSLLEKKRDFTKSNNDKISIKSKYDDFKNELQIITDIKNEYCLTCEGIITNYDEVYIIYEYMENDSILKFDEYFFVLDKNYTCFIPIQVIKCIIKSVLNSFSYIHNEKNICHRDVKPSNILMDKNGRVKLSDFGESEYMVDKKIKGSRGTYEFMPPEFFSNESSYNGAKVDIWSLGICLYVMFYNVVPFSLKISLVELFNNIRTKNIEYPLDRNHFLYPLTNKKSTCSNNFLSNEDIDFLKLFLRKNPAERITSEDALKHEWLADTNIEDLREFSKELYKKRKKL
Chain of L-lactate dehydrogenase (Plasmodium falciparum (isolate CDC / Honduras)) (Q27743 whole entry, looked up): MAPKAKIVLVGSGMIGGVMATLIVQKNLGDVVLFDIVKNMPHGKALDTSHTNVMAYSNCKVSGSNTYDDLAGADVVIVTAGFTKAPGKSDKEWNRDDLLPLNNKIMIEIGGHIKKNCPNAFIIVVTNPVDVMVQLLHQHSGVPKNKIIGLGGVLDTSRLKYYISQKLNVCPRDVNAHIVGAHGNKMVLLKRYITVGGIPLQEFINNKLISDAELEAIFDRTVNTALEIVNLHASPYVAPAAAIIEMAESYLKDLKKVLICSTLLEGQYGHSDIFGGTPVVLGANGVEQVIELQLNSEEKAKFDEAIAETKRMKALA
Chain of Calcium-dependent protein kinase 1 (Plasmodium falciparum (isolate 3D7)) (P62344 whole entry, looked up): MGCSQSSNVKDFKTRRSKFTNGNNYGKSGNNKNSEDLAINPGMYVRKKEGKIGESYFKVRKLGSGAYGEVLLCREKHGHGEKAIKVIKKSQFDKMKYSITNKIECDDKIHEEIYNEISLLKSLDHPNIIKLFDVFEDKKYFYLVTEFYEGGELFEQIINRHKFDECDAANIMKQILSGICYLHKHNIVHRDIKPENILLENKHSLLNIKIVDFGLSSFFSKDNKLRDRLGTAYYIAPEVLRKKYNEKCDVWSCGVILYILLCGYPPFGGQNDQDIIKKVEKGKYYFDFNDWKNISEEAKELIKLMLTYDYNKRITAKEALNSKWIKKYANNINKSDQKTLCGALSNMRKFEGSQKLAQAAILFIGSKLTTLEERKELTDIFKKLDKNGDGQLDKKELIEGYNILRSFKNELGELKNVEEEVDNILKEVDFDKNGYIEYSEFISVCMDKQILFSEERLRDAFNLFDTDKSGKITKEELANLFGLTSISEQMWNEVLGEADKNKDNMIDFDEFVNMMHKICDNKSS

Cc1cc(N[C@@H](CC(C)C)C(=O)NCCc2ccccc2)nc(NCCc2ccc(F)cc2)n1
active: growth inhibition [1] 53% | growth inhibition [4] 98%
inactive: inhibition [2] 12% | inhibition [3] -1% | outcome [5] | outcome [6] | outcome [7] | outcome [8]

CCCc1cc(Cc2cnc(N)nc2N)cc(CC)c1OC
active: growth inhibition [4] 97%
inactive: growth inhibition [1] 1% | inhibition [2] 4% | inhibition [3] -7% | outcome [5] | outcome [6] | outcome [7] | outcome [8]

CN(C)CCCNCc1ccc(-c2ccc(CNCCOc3ccccc3)cc2)cc1
inactive: inhibition [2] 27% | inhibition [3] 0% | outcome [5] | outcome [6] | outcome [7] | outcome [8]
active: growth inhibition [1] 53% | growth inhibition [4] 100%

CC(=O)c1ccc(-c2ccc(C(=O)NCCCCN3CCC(c4ccc5c(c4O)CCCC5)CC3)cc2)cc1
active: growth inhibition [1] 83% | inhibition [2] 87% | growth inhibition [4] 100%
inactive: inhibition [3] 1% | outcome [5] | outcome [6] | outcome [7] | outcome [8]

NC(N)=NN=CC(=O)Nc1cccc(C(F)(F)F)c1
active: growth inhibition [4] 99%
inactive: growth inhibition [1] 25% | inhibition [2] 21% | inhibition [3] 1% | outcome [5] | outcome [6] | outcome [7] | outcome [8]

O=S(=O)(Nc1cccc(CCN2CCCCC2CCN2CCCC2)c1)c1ccc2ccccc2c1 (stereo not drawn)
inactive: growth inhibition [1] 40% | inhibition [2] 22% | inhibition [3] -2% | outcome [5] | outcome [6] | outcome [7] | outcome [8]
active: growth inhibition [4] 91%

COc1ccc2nccc([C@H](O)CN3CCC(NCc4nc5c(F)cccc5[nH]4)CC3)c2c1
active: growth inhibition [4] 98%
inactive: growth inhibition [1] 0% | inhibition [2] 0% | inhibition [3] -1% | outcome [5] | outcome [6] | outcome [7] | outcome [8]

Nc1c2c(nc3ccc(NC(=O)c4ccc([N+](=O)[O-])cc4)cc13)CCCC2
inactive: inhibition [2] 19% | inhibition [3] 0% | outcome [5] | outcome [6] | outcome [7] | outcome [8]
active: growth inhibition [1] 72% | growth inhibition [4] 102%

Cc1cc(C2NC(=O)c3ccccc3N2)c(C)n1-c1ccc2c(c1)OCO2 (stereo not drawn)
active: growth inhibition [1] 85% | growth inhibition [4] 86%
inactive: inhibition [2] 13% | inhibition [3] -1% | outcome [5] | outcome [6] | outcome [7] | outcome [8]

O=C(Nc1cc(C(F)(F)F)cc(C(F)(F)F)c1)NC(CCCN1CCC2(CC1)OCc1ccccc12)c1ccc(Cl)c(Cl)c1 (stereo not drawn)
active: growth inhibition [1] 87% | growth inhibition [4] 94%
inactive: inhibition [2] 26% | inhibition [3] 2% | outcome [5] | outcome [6] | outcome [7] | outcome [8]

CC(C)c1ccc(NC(=O)N2CCc3ccc(OCCN(C(C)C)C(C)C)cc32)c(Br)c1
active: growth inhibition [4] 86%
inactive: growth inhibition [1] 5% | inhibition [2] 6% | inhibition [3] 2% | outcome [5] | outcome [6] | outcome [7] | outcome [8]

CC(C)c1ccc(CN2CCC(NC(=O)c3ccc(-c4cccc(F)c4)s3)CC2)cc1
active: growth inhibition [4] 83%
inactive: growth inhibition [1] 12% | inhibition [2] 47% | inhibition [3] 3% | outcome [5] | outcome [6] | outcome [7] | outcome [8]

CC(C)C[C@H](Nc1ccc(C#N)c2ccccc12)C(=O)NC(C)(C)C12CC3CC(CC(C3)C1)C2
active: growth inhibition [4] 96%
inactive: growth inhibition [1] 30% | inhibition [2] 19% | inhibition [3] -1% | outcome [5] | outcome [6] | outcome [7] | outcome [8]

C=CCOc1ccc(C(=O)Nc2nonc2-c2ccc(OC)c(OC)c2)cc1
inactive: inhibition [2] 2% | inhibition [3] -5% | outcome [5] | outcome [6] | outcome [7] | outcome [8]
active: growth inhibition [1] 91% | growth inhibition [4] 100%

COc1ccc(CCNc2ccnc3cc(Cl)ccc23)cc1OC
inactive: inhibition [2] 4% | inhibition [3] -7% | outcome [5] | outcome [6] | outcome [7] | outcome [8]
active: growth inhibition [1] 92% | growth inhibition [4] 101%

CN(Cc1cccc(O)c1)C1CCN(c2cc(NC(=O)c3ccc(F)cc3)ccn2)CC1
active: growth inhibition [4] 94%
inactive: growth inhibition [1] 9% | inhibition [2] 24% | inhibition [3] -2% | outcome [5] | outcome [6] | outcome [7] | outcome [8]

COc1cc(Cc2cnc(N)nc2N)cc(OCCCCCCN2C(=O)c3ccccc3C2=O)c1OC
active: growth inhibition [4] 95%
inactive: growth inhibition [1] 3% | inhibition [2] 15% | inhibition [3] 2% | outcome [5] | outcome [6] | outcome [7] | outcome [8]

COc1ccc(Nc2nccc(N3CCC(NC(=O)C(C)c4ccc(Cl)cc4)C3)n2)cc1 (stereo not drawn)
inactive: inhibition [2] 35% | inhibition [3] -4% | outcome [5] | outcome [6] | outcome [7] | outcome [8]
active: growth inhibition [1] 97% | growth inhibition [4] 85%

Cc1cc(NN=Cc2ccccc2)c2cc(C(F)(F)F)ccc2n1
inactive: inhibition [2] 30% | inhibition [3] -6% | outcome [5] | outcome [6] | outcome [7] | outcome [8]
active: growth inhibition [1] 97% | growth inhibition [4] 101%

CN1CCCC(CN2CCN(Cc3cccc(-c4ccc(-c5nc6ccc(C(F)(F)F)cc6[nH]5)cc4)c3)CC2)C1 (stereo not drawn)
inactive: inhibition [3] 5% | outcome [5] | outcome [6] | outcome [7] | outcome [8]
active: growth inhibition [1] 96% | inhibition [2] 100% | growth inhibition [4] 99%

Clc1ccc(-n2cnc3c(Nc4ccc(Oc5ccccc5)cc4)ncnc32)cc1Cl
inactive: inhibition [2] 4% | inhibition [3] 0% | outcome [5] | outcome [6] | outcome [7] | outcome [8]
active: growth inhibition [1] 65% | growth inhibition [4] 99%
